Source: ChEMBL document CHEMBL5058541

Tests used:
Conditions in all cases: Compound concentration 20.0 uM, Protein concentration 2.0 uM, Result type QC Liability
[1] = target: Tyrosine-protein kinase ABL1 (Homo sapiens) (UniProt P00519)
[2] = target: Cyclin-dependent kinase 2 (Homo sapiens) (UniProt P24941)
[3] = target: Casein kinase I isoform delta (Homo sapiens) (UniProt P48730)
[4] = target: Glycogen synthase kinase-3 beta (Homo sapiens) (UniProt P49841)
[5] = target: Mitogen-activated protein kinase 1 (Homo sapiens) (UniProt P28482)
Mitogen-activated protein kinase 1 (Homo sapiens), sequence (P28482 whole entry): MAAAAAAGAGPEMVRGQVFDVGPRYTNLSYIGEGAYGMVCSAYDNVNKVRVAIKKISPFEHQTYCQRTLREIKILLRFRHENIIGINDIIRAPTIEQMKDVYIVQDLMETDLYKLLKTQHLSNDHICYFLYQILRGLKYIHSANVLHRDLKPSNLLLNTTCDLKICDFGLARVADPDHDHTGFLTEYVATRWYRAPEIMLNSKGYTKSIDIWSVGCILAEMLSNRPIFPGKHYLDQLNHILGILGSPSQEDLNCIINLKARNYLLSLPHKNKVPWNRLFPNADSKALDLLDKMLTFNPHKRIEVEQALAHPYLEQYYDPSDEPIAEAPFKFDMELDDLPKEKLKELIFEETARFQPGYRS

[6] = target: T1, Aurora kinase A (Homo sapiens) (UniProt O14965)
T1 sequence (whole entry): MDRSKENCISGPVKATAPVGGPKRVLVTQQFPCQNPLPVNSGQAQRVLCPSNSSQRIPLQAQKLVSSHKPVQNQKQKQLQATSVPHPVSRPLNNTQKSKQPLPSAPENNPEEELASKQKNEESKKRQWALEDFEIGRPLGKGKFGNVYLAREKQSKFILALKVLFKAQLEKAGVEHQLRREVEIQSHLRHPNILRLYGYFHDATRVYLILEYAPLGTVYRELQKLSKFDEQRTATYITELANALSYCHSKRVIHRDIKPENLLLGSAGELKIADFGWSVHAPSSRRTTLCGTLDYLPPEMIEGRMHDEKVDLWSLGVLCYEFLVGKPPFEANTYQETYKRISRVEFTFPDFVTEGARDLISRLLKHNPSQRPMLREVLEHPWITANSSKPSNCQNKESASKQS

Casein kinase I isoform delta (Homo sapiens), sequence (P48730 whole entry, looked up, canonical isoform): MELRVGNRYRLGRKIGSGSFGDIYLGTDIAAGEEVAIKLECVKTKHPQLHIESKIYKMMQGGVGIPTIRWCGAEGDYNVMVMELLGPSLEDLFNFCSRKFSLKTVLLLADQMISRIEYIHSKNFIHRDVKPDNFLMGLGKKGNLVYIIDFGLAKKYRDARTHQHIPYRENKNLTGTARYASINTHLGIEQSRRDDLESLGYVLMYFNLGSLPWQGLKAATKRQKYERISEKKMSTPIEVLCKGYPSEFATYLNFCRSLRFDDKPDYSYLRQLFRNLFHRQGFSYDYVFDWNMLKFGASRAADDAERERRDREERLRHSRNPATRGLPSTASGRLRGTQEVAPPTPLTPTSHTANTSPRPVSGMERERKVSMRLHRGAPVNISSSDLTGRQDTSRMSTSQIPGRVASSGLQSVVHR
Tyrosine-protein kinase ABL1 (Homo sapiens), sequence (P00519 whole entry): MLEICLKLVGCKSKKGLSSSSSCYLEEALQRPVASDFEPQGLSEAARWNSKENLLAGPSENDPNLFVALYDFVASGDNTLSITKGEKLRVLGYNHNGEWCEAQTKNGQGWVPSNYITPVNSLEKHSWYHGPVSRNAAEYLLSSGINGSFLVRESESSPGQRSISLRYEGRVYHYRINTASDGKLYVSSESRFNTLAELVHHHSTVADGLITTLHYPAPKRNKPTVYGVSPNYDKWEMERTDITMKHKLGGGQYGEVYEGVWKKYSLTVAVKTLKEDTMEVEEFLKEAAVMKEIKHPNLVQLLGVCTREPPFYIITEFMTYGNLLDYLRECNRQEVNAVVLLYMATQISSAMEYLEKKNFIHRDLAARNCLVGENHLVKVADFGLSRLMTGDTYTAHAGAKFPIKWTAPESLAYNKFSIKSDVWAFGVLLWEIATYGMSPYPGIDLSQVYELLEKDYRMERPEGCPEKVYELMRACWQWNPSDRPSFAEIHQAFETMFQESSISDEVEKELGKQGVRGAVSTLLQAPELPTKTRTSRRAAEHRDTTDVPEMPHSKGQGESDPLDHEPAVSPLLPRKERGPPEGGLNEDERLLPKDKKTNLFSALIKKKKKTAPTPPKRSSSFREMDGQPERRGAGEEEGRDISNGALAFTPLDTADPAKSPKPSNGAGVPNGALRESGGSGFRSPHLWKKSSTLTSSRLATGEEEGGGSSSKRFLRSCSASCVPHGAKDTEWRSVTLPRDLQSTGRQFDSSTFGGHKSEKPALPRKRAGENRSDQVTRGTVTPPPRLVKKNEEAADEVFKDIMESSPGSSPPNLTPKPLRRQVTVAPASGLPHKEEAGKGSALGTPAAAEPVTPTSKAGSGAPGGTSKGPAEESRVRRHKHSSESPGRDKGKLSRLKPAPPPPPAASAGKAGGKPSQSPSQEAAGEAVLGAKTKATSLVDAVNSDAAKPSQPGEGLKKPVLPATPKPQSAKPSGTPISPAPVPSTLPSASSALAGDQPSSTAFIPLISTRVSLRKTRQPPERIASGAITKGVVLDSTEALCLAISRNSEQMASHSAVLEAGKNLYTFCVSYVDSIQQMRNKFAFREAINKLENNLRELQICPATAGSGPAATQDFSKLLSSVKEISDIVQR
Glycogen synthase kinase-3 beta (Homo sapiens), sequence (P49841 whole entry, looked up): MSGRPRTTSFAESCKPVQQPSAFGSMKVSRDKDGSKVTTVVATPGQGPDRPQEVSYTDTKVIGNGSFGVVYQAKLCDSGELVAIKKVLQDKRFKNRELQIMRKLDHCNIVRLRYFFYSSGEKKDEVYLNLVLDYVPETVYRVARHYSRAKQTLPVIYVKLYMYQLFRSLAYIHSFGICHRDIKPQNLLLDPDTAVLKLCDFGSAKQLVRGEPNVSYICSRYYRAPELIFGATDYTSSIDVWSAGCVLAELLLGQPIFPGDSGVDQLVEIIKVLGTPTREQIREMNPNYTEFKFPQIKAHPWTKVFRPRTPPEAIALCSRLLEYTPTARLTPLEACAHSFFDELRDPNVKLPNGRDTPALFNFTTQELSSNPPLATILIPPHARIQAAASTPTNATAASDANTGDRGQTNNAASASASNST

Structure (SMILES) | ΔTm [1] | ΔTm [2] | ΔTm [3] | ΔTm [4] | ΔTm [5] | ΔTm [6]
CS(=O)(=O)N1CCCC(NC(=O)[C@H](CCC2CCCCC2)NC(=O)c2ccc(CNC(=O)c3cnc4ccccn34)cc2)C1 (some centres undefined) | 2.13 c | -0.19 c | 0.571 c | -0.0668 c | -0.218 c | 0.119 c
O=C(NCCCN1CCOC1=O)c1cnc(NCc2cc(Br)ccc2Br)nc1NC1CCCC1 | 0 c | -0.772 c | 0 c | 0 c | -0.601 c | 0.0724 c
CN(c1ncccc1CNc1ccnc(-c2nc3c(F)c(Cl)ccc3[nH]2)n1)S(C)(=O)=O | 1.73 c | 0.96 c | 0.76 c | 0.69 c | 0.36 c | 1.93 c
CN(C)C(=O)c1ccc(-c2cc(C(=O)N[C@@H]3CCc4ccccc43)no2)cc1O | 0.236 c | -0.0936 c | 0.0788 c | -0.463 c | -0.0605 c | 0.213 c
